Screening data (PubChem)
PvdQ inh: P. aeruginosa PvdQ acylase inhibitors, primary screen, biochemical, fluorescence, plate reader and imaging, single point; PvdQ acylase [Pseudomonas aeruginosa LESB58]; purified PvdQ acylase; inhibition, % at 10 µM; actives 0.063% (n = 340,000); AID 488965, 2010; in the data active = inhibition above about 30%, passing the limit was not always enough; inconclusive = no clear call, values can overlap the other calls;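 also: 0% = vehicle neutral wells and 100% = reference inhibitor wells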
Mot1-301 SUMO: yeast Mot1-301 growth rescue at high temperature, primary screen, SUMOylation pathway inhibitor project, S. cerevisiae, ATP luminescence, 38.5C; S. cerevisiae Mot1-301 growth rescue; percent above DMSO median, 100 means doubled; growth rescue, % at 18.8 µM; actives 1% (n = 320,000);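 active = every valid replicate shows activation above 250% relative to neutral control wells; inactive = the rest, any valid replicate at or below 250%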;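 also: OY570 slx delta 5 strain wells were the positive control but not used for scaling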
JMJD2C inh: inhibitors of GASC-1 histone demethylase, primary screen, biochemical, fluorescence, DELFIA europium | actives 0.069% (n = 330,000) | Lysine-specific demethylase 4C (Homo sapiens), Q9H3R0 | inhibition, % at 2.35 µM | GST-JMJD2C(1-420) H3K9me3 demethylation;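 active = more than half of a compound's replicate wells show inhibition beyond 50%, single wells judged on their own value; inconclusive = some, but no more than half, of replicates pass 50% inhibition; inactive = no replicate passes 50% inhibition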;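 also: signal counts dimethyl H3K9 product captured on neutravidin plate; 0% = median of DMSO wells and 100% = 0.3 times that DMSO median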
Target sequence (Q9H3R0 1-420 limits assumed): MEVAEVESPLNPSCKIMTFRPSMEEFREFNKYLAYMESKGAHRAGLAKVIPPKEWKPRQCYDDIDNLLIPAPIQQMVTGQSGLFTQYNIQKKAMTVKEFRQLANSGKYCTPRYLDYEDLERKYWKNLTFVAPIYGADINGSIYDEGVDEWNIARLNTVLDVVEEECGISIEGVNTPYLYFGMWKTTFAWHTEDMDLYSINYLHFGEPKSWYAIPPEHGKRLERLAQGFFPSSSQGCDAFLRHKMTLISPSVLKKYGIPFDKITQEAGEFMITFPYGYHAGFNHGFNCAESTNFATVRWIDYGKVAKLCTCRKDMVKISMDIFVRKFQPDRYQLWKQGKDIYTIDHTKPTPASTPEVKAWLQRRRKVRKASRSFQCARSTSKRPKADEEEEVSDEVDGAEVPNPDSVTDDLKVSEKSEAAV
PHOSPHO1 block: PubChem AID 1565; recombinant PHOSPHO1, absorbance phosphatase assay; Phosphoethanolamine/phosphocholine phosphatase (Homo sapiens), Q8TCT1; actives 1.1% (n = 290,000); inhibition, % at 13.3 µM; in the data active = inhibition above about 60%
p-CIP stab down: p/CIP-EGFP fusion destabilizers, primary screen, fluorescence, F442A cells. decrease of EGFP signal, % at 10 µM. actives 0.01% (n = 290,000). 16 h. AID 1984, 2009. Q05BA5;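 active = EGFP signal decrease of at least 30% at 10 µM or well 3 SD below plate mean, unless failing retest; inactive = the rest, including hits failing retest or dose response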
HDAC3 inh: HDAC3 deacetylase inhibitors, primary screen, biochemical, fluorescence, cell-free homogeneous; Histone deacetylase 3 (Homo sapiens), O15379; actives 0.15% (n = 320,000); recombinant HDAC3, fluorogenic peptide/trypsin coupled; inhibition, % at 8.3 µM; in the data active = inhibition above about 26%, passing the limit was not always enough; inconclusive = no clear call, values can overlap the other calls
* = called active by the depositor; i = inactive; ? = inconclusive; / = no result given. A selection: hits, their analogues and other compounds. The true share with any hit is near 2.2%.

SMILES	PvdQ inh	Mot1-301 SUMO	JMJD2C inh	PHOSPHO1 block	p-CIP stab down	HDAC3 inh
Clc1ccc(CN2CCC(Cc3ccccc3)CC2)cc1	5	67	5	-11	-8	-5
COc1cc(Cl)c(C)cc1NC(=O)CN(C)C1CCS(=O)(=O)C1 (stereo not drawn)	9	-27	-3	/	/	0
Clc1ccc(Nc2nc(-c3ccncc3)cs2)cc1	-3	/	12	/	/	-2
O=C(O)C1C2CCC(O2)C1C(=O)Nc1cccc(Cl)c1 (stereo not drawn)	-15	93	3	/	-2	3
CC(=O)c1cn(CC(=O)Nc2ccccc2Cl)c2ccccc12	5	-4	-18	8	-23	-2
Cc1ccc(NC(=S)N2CCN(c3ccccn3)CC2)c(C)c1	15	325*	-3	12	2	9
COc1ccc(CN2C(=O)c3cccnc3C2=O)cc1S(=O)(=O)NC1CCCCC1	-5	-3	2	69*	-10	-3
O=C(COC(=O)c1ccc(Br)o1)Nc1ncc(Cl)cc1Cl	-3	-7	i	12	-8	1
CCCCn1c(N)c(N(C)C(=O)c2ccc(Br)o2)c(=O)[nH]c1=O	7	-2	2	/	/	-1
Cn1c(SCC(=O)c2ccccc2)nnc1-c1cnccn1	-8	-16	-5	83*	0	2
CCN(CC)CC(=O)Nc1c(C#N)cnn1-c1ccccc1	-11	-31	6	46	-4	-3
CC(C)c1cc(=O)oc2c3c4c(cc12)CCCN4CCC3	-28	11	0	90*	4	-32
O=C(CSc1nnc(-c2cnccn2)n1Cc1ccco1)c1ccc2ccccc2c1	-1	24	-4	86*	47*	4
Cc1cc(C(=O)NNc2ccc(F)cc2F)no1	8	538*	-3	22	-4	-3
O=C(O)C1Sc2[nH]c(=O)sc2C2c3cc(Cl)ccc3OC(=O)C12 (stereo not drawn)	-3	3	-7	89*	-27	6
CN(C)CCN(Cc1cc2cc3c(cc2nc1Cl)OCO3)C(=O)c1ccco1	-17	180	-4	23	-4	5
O=C(Cn1c(=O)[nH]c2ccccc2c1=O)N1CCN(Cc2ccc3c(c2)OCO3)CC1	4	-7	-3	18	-12	-6
O=C(O)CCN1C(=O)/C(=C/c2cn(-c3ccccc3)nc2-c2cccs2)SC1=S	-3	/	/	78*	-14	/
Cc1c(C)c2ccc(OCC(=O)Nc3ccccn3)c(C)c2oc1=O	-2	-39	6	24	-28	1
CN1/C(=C\C(=O)COC(=O)Cn2nnc(-c3ccccc3)n2)C(C)(C)c2ccccc21	0	268*	-9	50	-25	-10
CCOc1ccc2[nH]c(=S)[nH]c2c1	0	-2	-1	103*	-7	/
Cc1cc(C)nc(Sc2nc(Cl)nc(N(c3ccccc3)c3ccccc3)n2)n1	-4	11	38	83*	1	7
O=C(CSc1ccc2nnc(CCNC(=O)c3ccccc3)n2n1)NCc1ccco1	-1	0	-10	27	-17	1
Cc1ccc(NNC(=O)C(O)(c2cccc(C(F)(F)F)c2)c2cccc(C(F)(F)F)c2)cc1	0	95	5	2	-3	41*
CCC(=O)n1nc(-c2ccco2)nc1N	-7	113	5	67*	-13	0
SMILES	PvdQ inh	Mot1-301 SUMO	JMJD2C inh	PHOSPHO1 block	p-CIP stab down	HDAC3 inh
O=C(NCc1ccc2c(c1)OCO2)C1CC(=O)N(C2CCCCCCC2)C1 (stereo not drawn)	-17	-12	-5	48	-14	-5
C[C@@H](OC(=O)c1[nH]cnc1C(=O)NCc1ccc(CNC(=O)OC(C)(C)C)cc1)c1ccccc1	-9	-4	/	/	/	21
Cc1nc(NC(=O)c2ccccc2)sc1-c1csc(NCCc2ccccc2)n1	4	-33	2	62*	-7	?
Cc1ccc(-c2nnn(CC(=O)Nc3cccc4cccnc34)n2)o1	-9	353*	-4	-25	-1	-3
CC(C)Sc1nc(SCC(=O)NCc2ccco2)c2c3c(sc2n1)COC(C)(C)C3	4	1	10	-6	-3	6
O=Cc1coc2c(ccc3ccccc32)c1=O	/	322*	-18	50	0	-1
C/C(CC(=O)Nc1ccc2c(c1)OCCO2)=N\NC(=O)COc1ccc(Cl)c(C)c1	-17	-7	8	24	0	3
Cc1ccc(-n2c(SC3CCOC3=O)nc3ccccc3c2=O)cc1 (stereo not drawn)	/	-2	-8	16	3	-3
Cc1onc(-c2ccccc2Cl)c1C(=O)N1CCCCCC1	-3	/	-17	2	-10	/
O=C(Nc1cc([N+](=O)[O-])ccc1N1CCCC1)c1cccs1	-4	42	15	14	5	4
OC(CNCC1CCCO1)Cn1c2ccc(Cl)cc2c2cc(Cl)ccc21 (stereo not drawn)	-11	-21	17	33	-12	15
COc1ccc(S(=O)(=O)N2CCC(NC(=O)Nc3ccc(C)cc3)CC2)cc1	-7	568	-12	60*	-6	-1
Cc1ccccc1N(C)S(=O)(=O)c1nnc(NC(=O)c2ccccc2F)s1	-16	6	3	64*	-16	2
COc1ccccc1OCc1nnc(SCC(=O)NCc2ccco2)n1Cc1ccco1	1	3	6	65*	-2	1
S=c1[nH]nc(Cc2c[nH]c3ccccc23)o1	3	-4	-5	61*	-2	-5
Cc1sc2c(c1C)C(=O)NC(c1cccc(O)c1)N2 (stereo not drawn)	/	-11	-3	100*	1	13
Cc1cc(OCc2cc(C(=O)NCc3csc(C(C)C)n3)no2)cc(C)c1Cl	-12	-5	2	68*	-9	18
CCOC(=O)N1CCN(C(=O)c2ccc3c(c2)NC(=O)/C(=C/c2ccccc2)S3)CC1	-12	-12	5	1	1	1
CSc1ccc(/C=C/C(=O)OCC(=O)NC2CC2)cc1	-7	-1	-1	/	/	-40
C=CCNc1sc(C(=O)c2ccc(Br)s2)c(N)c1C#N	-1	-17	-2	82*	2	-5
Cc1ccc(NC(=O)Cn2c(-c3ccc(F)cc3)cnc2SCC(=O)Nc2c(C)cccc2C)cc1	-9	234	0	-18	-17	-4
CS(=O)(=O)Nc1ccc(C(=O)Nc2ccc(S(=O)(=O)N3CCCC3)cc2)cc1	6	5	6	-8	1	1
CCC(CC)C(=O)c1c[nH]c(C(=O)NCCCN2CCOCC2)c1	-10	1	1	66*	0	0
C[C@H]1CCC[C@@]2(O[C@H](CCO)C[C@@H](O)[C@@H]2O)O1	7	10	1	/	/	-2
O=C(NC1CCCCCCC1)c1cccc(Cl)c1	74*	-6	-5	10	3	-3
Cc1nc2sc(C(=O)c3ccccc3)c(N)c2c(C)c1C	-15	3	-11	18	4	-15
